Among the test systems are DU-145 prostate; K-562 leukemia; MALME-3M melanoma; MDA-MB-231 breast; RXF 393 renal; SF-268 CNS; SF-539 CNS; UACC-257 melanoma; HCT-15 colon; HT29 colon; SNB-75 CNS; SNB-19 CNS; U251 CNS; PC-3 prostate; SK-MEL-5 melanoma; UACC-62 melanoma; LOX IMVI melanoma; SK-MEL-28 melanoma; M14 melanoma; SF-295 CNS.
Test in all cases: NCI-60 one-dose screen, 48 h (100 = growth as untreated, 0 = no growth, -100 = all killed)
Holding throughout (settings): 10 µM unless noted

About 83,000 compounds went through this panel and 20% of them were active in at least one assay; those are over-represented in the sample as a whole.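 Testing used 96-well plates and a 48-hour single-concentration exposure. Example: -40 means 40% of the starting cells died.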 Values without a mark were called inactive. The source made the active and inactive calls. The calls were made as follows: active = growth percent below 10; inactive = the rest.

As for `O=[N+]([O-])c1cccc([I+]c2ccccc2)c1`, the growth in the test on DU-145 prostate is 58.5%; with K-562 leukemia it was 27.3%; in the test on MALME-3M melanoma, 49.4%; in the test with MDA-MB-231 breast it was 83.2%; with RXF 393 renal it was 72.4%; in the test with SF-268 CNS it was 50.1%. For the same molecule, the growth is 65.6% in the test on SF-539 CNS; 80.1% in the test on UACC-257 melanoma; 52.5% in the test on HCT-15 colon; 27.3% in the test on HT29 colon; 46.9% in the test on SNB-75 CNS; 71.3% in the test on SNB-19 CNS. Besides, the growth in the test with U251 CNS is 52.1%; in the test on PC-3 prostate, 59.1%; with SK-MEL-5 melanoma, -2.62% (active); in the test on UACC-62 melanoma it was 52.2%; in the test on LOX IMVI melanoma it was 36.2%; in the test with SK-MEL-28 melanoma it was 61.5%.
With `C#CCNC(=S)N/N=C(\C)c1ccccn1`, the growth with DU-145 prostate is 15.4%; in the test on K-562 leukemia, 15.2%; in the test with MALME-3M melanoma, 12.1%; in the test with MDA-MB-231 breast, 39.5%; with RXF 393 renal it was 6.73% (active); in the test with SF-268 CNS, 14.7%. The growth is 1.69% (active) in the test with SF-539 CNS; 16.4% in the test with UACC-257 melanoma; -21.7% (active) in the test on M14 melanoma; 28.4% with HCT-15 colon; 31.5% in the test with HT29 colon; 38.8% in the test with SNB-19 CNS. Besides, the growth is 23.1% in the test with U251 CNS; 48.1% in the test with PC-3 prostate; -5.96% (active) in the test with UACC-62 melanoma; 15.3% in the test on LOX IMVI melanoma; 55.3% in the test with SK-MEL-28 melanoma.
Turning to `CCCCNCCC(O)c1cc2ccc(C(F)(F)F)cc2c2cc(C(F)(F)F)ccc12` (stereo unspecified), the growth with DU-145 prostate was -93.4% (active); in the test on K-562 leukemia, -72.1% (active); with MALME-3M melanoma, -59.5% (active); in the test with MDA-MB-231 breast, -73.3% (active); in the test on RXF 393 renal, -90.8% (active); with SF-268 CNS it was -88% (active). The growth is -81.8% (active) in the test on SF-539 CNS; -75.5% (active) in the test on UACC-257 melanoma; -84.6% (active) in the test with M14 melanoma; -65.2% (active) in the test on HCT-15 colon; -84.8% (active) in the test on HT29 colon; -93.7% (active) in the test with U251 CNS. Also, the growth in the test with PC-3 prostate is -85.2% (active); with SK-MEL-5 melanoma, -87.6% (active); in the test with UACC-62 melanoma it was -84.3% (active); in the test on LOX IMVI melanoma it was -71.2% (active); in the test with SK-MEL-28 melanoma, -87.7% (active).
For `CCOC(=O)c1ccc(NC(=O)NC2=NCCS2)cc1`, the growth is 0.751% (active) in the test on DU-145 prostate; 58.6% in the test with K-562 leukemia; 8.27% (active) in the test with MALME-3M melanoma; 51.8% in the test with MDA-MB-231 breast; -15.3% (active) with RXF 393 renal; 40.4% with SF-268 CNS. The growth was 1.9% (active) in the test with SF-539 CNS; 80.5% in the test on UACC-257 melanoma; 59.3% in the test on HCT-15 colon; 106% in the test with HT29 colon; 21.5% in the test with SNB-75 CNS; 54.3% in the test with SNB-19 CNS. Besides, the growth in the test with U251 CNS is 26.6%; with PC-3 prostate, 16%; with SK-MEL-5 melanoma, 75.9%; with UACC-62 melanoma, 78.9%; with LOX IMVI melanoma, 92.4%; with SK-MEL-28 melanoma, 87.3%.
On to `Oc1[nH]c2ccccc2c1/C=c1/ccc2c(c1)N=C(c1ccc(C(F)(F)F)cc1)N=2`, for which the growth in the test with DU-145 prostate is 63.1%; in the test on K-562 leukemia, 14.6%; in the test on MALME-3M melanoma it was 74.2%; in the test with MDA-MB-231 breast, 46.6%; in the test on RXF 393 renal, -37.2% (active); in the test with SF-268 CNS it was 68.7%. Also, the growth is 67.4% in the test on SF-539 CNS; 67.4% in the test with UACC-257 melanoma; 44.5% in the test with HCT-15 colon; 37.9% in the test with HT29 colon; 48.7% in the test on SNB-75 CNS; 61.6% in the test with SNB-19 CNS. The growth with U251 CNS was 32.5%; in the test on PC-3 prostate it was 32.5%; with SK-MEL-5 melanoma, 69.9%; in the test with UACC-62 melanoma, 47.2%; in the test with LOX IMVI melanoma, 43.4%; with SK-MEL-28 melanoma, 52.8%.
As to `COc1ccc(/C=C/C(=O)c2ccc(NC(=O)CSc3nnc(-c4ccc(OC)cc4)n3-c3ccccc3)cc2)cc1`, the growth in the test on DU-145 prostate was 104%; in the test with K-562 leukemia, 78.1%; in the test with MALME-3M melanoma, 96.8%; in the test on MDA-MB-231 breast it was 90.9%; with RXF 393 renal, 108%; in the test on SF-268 CNS, 101%. Further, the growth with SF-539 CNS is 100%; in the test with UACC-257 melanoma, 91.9%; in the test with M14 melanoma, 92.7%; in the test on HCT-15 colon, 96.4%; in the test with HT29 colon it was 103%; with SNB-75 CNS, 91.7%. The growth in the test with U251 CNS is 87.1%; with PC-3 prostate it was 106%; in the test with SK-MEL-5 melanoma, 95.1%; in the test with UACC-62 melanoma, 89.4%; with LOX IMVI melanoma, 102%; with SK-MEL-28 melanoma, 106%.
As for `O=C(/C=C/c1ccccc1)C(Br)C(Br)c1ccccc1` (stereo unspecified), the growth in the test on DU-145 prostate is -21.3% (active); with K-562 leukemia, 1.4% (active); in the test with MALME-3M melanoma, -54.3% (active); in the test on MDA-MB-231 breast it was 27.7%; in the test on RXF 393 renal, -79.9% (active); with SF-268 CNS, 13.9%. Further, the growth with SF-539 CNS was -33.1% (active); in the test on UACC-257 melanoma it was 22.8%; in the test with M14 melanoma it was 17.2%; in the test on HCT-15 colon it was -32.7% (active); in the test with HT29 colon, -53.5% (active); in the test with SNB-19 CNS, 73.5%. The growth was 42.9% with U251 CNS; 4.21% (active) with PC-3 prostate; 38.9% with SK-MEL-5 melanoma; 5.9% (active) in the test on UACC-62 melanoma; -68.6% (active) with LOX IMVI melanoma; 11.1% in the test on SK-MEL-28 melanoma.
Take `OC(c1cc2cc(Cl)ccc2c2cc(C(F)(F)F)ccc12)C1CCCCN1` (stereo unspecified): the growth in the test with DU-145 prostate is -95.8% (active); in the test with K-562 leukemia it was -76.8% (active); in the test with MALME-3M melanoma, -61.9% (active); in the test on MDA-MB-231 breast it was -68% (active); in the test with RXF 393 renal, -95.4% (active); in the test with SF-268 CNS, -90.1% (active). For the same molecule, the growth with SF-539 CNS is -80.5% (active); with UACC-257 melanoma it was -84% (active); in the test with M14 melanoma, -72% (active); in the test with HCT-15 colon, -61.7% (active); in the test on HT29 colon it was -87.3% (active); with SNB-75 CNS it was -90% (active). The growth in the test on U251 CNS was -93.4% (active); in the test with PC-3 prostate, -83.1% (active); in the test on SK-MEL-5 melanoma, -24.9% (active); in the test with UACC-62 melanoma, -72.7% (active); in the test on LOX IMVI melanoma, -39.8% (active); in the test on SK-MEL-28 melanoma, -90.5% (active).
As to `CC1=NN(c2cccc(S(N)(=O)=O)c2)C(=O)C1`, the growth with DU-145 prostate was 100%; with K-562 leukemia it was 99.4%; in the test on MALME-3M melanoma, 89.9%; in the test on MDA-MB-231 breast it was 97.1%; with SF-268 CNS, 91.6%; in the test with SF-295 CNS, 87.8%. The growth was 91.5% with SF-539 CNS; 124% with UACC-257 melanoma; 95.3% in the test with M14 melanoma; 111% in the test with HCT-15 colon; 104% in the test with HT29 colon; 82.7% in the test with SNB-75 CNS. Besides, the growth in the test with SNB-19 CNS is 90.4%; in the test on U251 CNS it was 101%; in the test with PC-3 prostate it was 80.1%; in the test on SK-MEL-5 melanoma, 92.8%; with UACC-62 melanoma, 89.7%; in the test on LOX IMVI melanoma, 96.3%. In addition, in the test with SK-MEL-28 melanoma, the growth was 111%.

For the origin of these results see PubChem BioAssay (NCI).
